Methyltransferases = Primary Screen for Target Class Profiling of Small Molecule Inhibitors of Methyltransferases | calls only at 40 µM | purified enzyme, MTase-Glo SAH luminescence; hits give low values | 3.9% of 25,000 active | AID 1745853, 2022; call rule not given here
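Each enzyme was reacted with SAM and its substrate, with compounds tested once at 40 uM; SAH formed was read by MTase-Glo luminescence.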
MTase-Glo ctr = inhibits MTase-Glo coupling enzymes without methyltransferase; shares compounds with Methyltransferases; MTase-Glo coupled enzymes, SAH conversion luminescence, no MTase; Potency, µM (highest dose often 57.3 µM), actives largely listed as inhibitors; 6% of 180 active; AID 1745851; active = well fitted inhibition curve with a large enough effect; inconclusive = small, poorly fitted or top-dose-only effect
Of the large screens only hits and unclear results are named; the others gave an inactive call (follow-up assays come after a bar, where shown). The sample as a whole holds a higher share of hits than the screen did.

CCC1c2cccn2-c2ccccc2CN1C(=O)Nc1ccc(Br)c(C)c1 (stereo unspecified)	none
COc1cc(NC(=O)N2Cc3ccccc3-n3cccc3C2c2ccc(F)cc2)cc(OC)c1 (stereo unspecified)	none
CCCN(CCC)[C@@H]1CCc2cccc(O)c2C1	none
COc1cc(O)c2c(c1)CCC[C@@H](O)[C@H](O)C(=O)/C=C\C[C@H](C)OC2=O	none
O=C(Nc1ccccc1)N1Cc2ccccc2-n2cccc2C1c1ccccc1Cl (stereo unspecified)	none
CCOC(=O)CNC(=O)N1Cc2ccccc2-n2cccc2C1c1ccccc1 (stereo unspecified)	none
CCC1c2cccn2-c2ccccc2CN1C(=O)Nc1cc(Cl)ccc1C(=O)OC (stereo unspecified)	none
CCOC(=O)CNC(=O)N1Cc2ccccc2-n2cccc2C1c1cccc(Cl)c1 (stereo unspecified)	none
COc1ccc(C2c3cccn3-c3ccccc3CN2C(=O)Nc2cc(OC)cc(OC)c2)cc1 (stereo unspecified)	none
COc1cccc(NC(=O)N2Cc3ccccc3-n3cccc3C2c2cccc(C)c2)c1 (stereo unspecified)	none
Cc1cccc(NC(=O)N2Cc3ccccc3-n3cccc3C2C)c1C (stereo unspecified)	none
Cc1cccc(C2c3cccn3-c3ccccc3CN2C(=O)Nc2cccc(Cl)c2)c1 (stereo unspecified)	none
O=S1(=O)N(CCN2CC=C(c3c[nH]c4cc(F)ccc34)CC2)c2cccc3c2N1CCC3	Methyltransferases active
CCOc1ccc(C2c3cccn3-c3ccccc3CN2C(=O)Nc2ccc(C)cc2C)cc1 (stereo unspecified)	none
Cc1cccc(C2c3cccn3-c3ccccc3CN2C(=O)NCc2ccco2)c1 (stereo unspecified)	none
CCc1ccc(NC(=O)N2Cc3ccccc3-n3cccc3C2c2cccc(C)c2)cc1 (stereo unspecified)	none
Cc1cccc(C2c3cccn3-c3ccccc3CN2C(=O)Nc2ccccc2F)c1 (stereo unspecified)	none
Cc1cccc(C2c3cccn3-c3ccccc3CN2C(=O)NC(C)C)c1 (stereo unspecified)	none
N#Cc1cn([C@@H]2O[C@H](CO)[C@H](O)[C@@H]2O)c2ncnc(N)c12	Methyltransferases active
Cc1ccc(C2c3cccn3-c3ccccc3CN2C(=O)Nc2ccccc2Br)cc1 (stereo unspecified)	none
CC(=O)NC[C@H]1C[C@@H]2CCN1C[C@@H]2c1cc(-c2ccc3ccccc3c2)nn1C	Methyltransferases active | MTase-Glo ctr inconclusive
CC1CCN(CC2CCCCCN2C(=O)Cc2ccccc2)CC1 (stereo unspecified)	none
CNC1CCc2ccccc21 (stereo unspecified)	Methyltransferases active | MTase-Glo ctr inactive
COc1cccc(CNC(=O)N2Cc3ccccc3-n3cccc3C2c2cccc(C)c2)c1 (stereo unspecified)	none
COc1cccc(NC(=O)N2Cc3ccccc3-n3cccc3C2c2ccccc2Cl)c1 (stereo unspecified)	none
CCC1c2cccn2-c2ccccc2CN1C(=O)Nc1cccc(C(F)(F)F)c1 (stereo unspecified)	none
CCC1c2cccn2-c2ccccc2CN1C(=O)Nc1cc(OC)ccc1OC (stereo unspecified)	none
CCOc1ccc(C2c3cccn3-c3ccccc3CN2C(=O)Nc2ccc(F)c(Cl)c2)cc1 (stereo unspecified)	none
O=C(NCc1ccccc1)N1Cc2ccccc2-n2cccc2C1c1cccs1 (stereo unspecified)	none
COc1ccc(-c2cc3c(cn2)CN(C)CCN3)cn1	Methyltransferases active | MTase-Glo ctr inactive
COc1ccccc1-c1cc([C@H]2CN3CC[C@H]2C[C@@H]3CNC(=O)N2CCOCC2)n(C)n1	none
O=C(NCc1ccccc1)N1Cc2ccccc2-n2cccc2C1c1cccc(Cl)c1 (stereo unspecified)	none
Cc1ccc(CNC(=O)N2Cc3ccccc3-n3cccc3C2c2ccccc2C)cc1 (stereo unspecified)	none

Screening data: PubChem BioAssay, National Center for Advancing Translational Sciences (NCATS)
